# GLP1R ag = qHTS of GLP-1 Receptor Agonists; HEK293 GLP-1R CRE-luciferase, luminescence, 4-6 h; cells express a hypersensitive GLP-1R form; Potency, µM (titrated, usually from 45.6 µM), for the others: top-dose activation, most hits filed as activators; 0.007% of 380,000 active; note: potency is the fitted concentration of half-maximal effect; % of control where 0% means no effect
# GLP1R inv ag = qHTS of GLP-1 Receptor Inverse Agonists (Inhibition Mode). Glucagon-like peptide 1 receptor (Homo sapiens), P43220. 1.6% of 410,000 active. HEK293 GLP-1R CRE-luciferase, luminescence, 24 h; GLP-1R form is constitutively active. Potency, µM (series often up to 38.3 µM), for the others: at the highest dose activity change, negative = inhibition, usual class: inhibitors; note: potency is the fitted concentration of half-maximal effect; % is set by controls: 0 for no effect and ±100 for the full control effect; nearly all actives have a fitted effect of over 55% in size
#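 Seeding at 200 cells/uL, 12 h culture, 24 hr compound treatment, then luciferase reagent and a luminescence read; cells are HEK293 stably expressing a constitutively active GLP-1R plus cAMP-responsive luciferase.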
# PTHR1 ag = qHTS for PTHR1 Agonists: Primary Screen; Potency, µM (doses to about 115 µM), for inactives: top-dose activation, hits mostly activators; AID 743266, 2014; HEK293 GP2 PTHR1 cells, GloSensor cAMP luminescence, 1 h; 0.075% of 410,000 active; note: potency is the fitted concentration of half-maximal effect; nearly all actives have a fitted effect of over 55% in size
# Target sequence (Q03431 whole entry, looked up): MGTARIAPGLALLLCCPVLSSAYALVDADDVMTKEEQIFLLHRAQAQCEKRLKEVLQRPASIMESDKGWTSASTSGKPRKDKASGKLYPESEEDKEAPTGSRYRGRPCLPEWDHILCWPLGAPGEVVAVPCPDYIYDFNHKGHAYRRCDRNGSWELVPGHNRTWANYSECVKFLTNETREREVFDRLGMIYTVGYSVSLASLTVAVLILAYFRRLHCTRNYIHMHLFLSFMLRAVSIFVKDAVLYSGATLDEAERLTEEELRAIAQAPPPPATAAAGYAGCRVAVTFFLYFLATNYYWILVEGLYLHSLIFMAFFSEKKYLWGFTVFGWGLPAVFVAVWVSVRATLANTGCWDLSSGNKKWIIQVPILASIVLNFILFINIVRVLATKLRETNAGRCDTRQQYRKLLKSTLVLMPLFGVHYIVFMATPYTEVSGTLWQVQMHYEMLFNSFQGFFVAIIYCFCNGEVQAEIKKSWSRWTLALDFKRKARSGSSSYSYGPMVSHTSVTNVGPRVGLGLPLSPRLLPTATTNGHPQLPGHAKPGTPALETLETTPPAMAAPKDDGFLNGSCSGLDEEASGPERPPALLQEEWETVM
#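 HEK-293-derived GP2 cells expressing PTHR1 and a GloSensor cAMP reporter, 3,000/well, plated overnight, given luciferin plus IBMX (each 0.5 mM as added) for 1 h at 37 °C, then compound for 1 h at 37 °C. Luminescence was read after 15 min at room temperature.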
# GLP1R cytotox = qHTS of GLP-1 Receptor Inverse Agonists: Cytotox Screen. HEK293 cAMP-luciferase reporter cells, luminescence, 24 h. Potency, µM (doses to about 38.3 µM), without a hit: at the highest dose activity change, negative = inhibition, usual class: inhibitors. 0.13% of 410,000 active. AID 624418, 2012;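 note: loss of luciferase light is scored as toxicity; potency is the fitted concentration of half-maximal effect; % is set by controls: 0 for no effect and ±100 for the full control effect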
#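 Step one: seed cells (200 cells/uL, DMEM with 10% Nu serum, 1% pen-strep). Step two: 12-hour incubation at 37 deg C. Step three: pin 23 nL compound, incubate 24 hr. Step four: add luciferase reagent, read luminescence 12 min later.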
# TRHR enhancer = qHTS for Small Molecule Agonists and Allosteric Enhancers of Human TRH Receptor: Primary Screen for Enhancers | enhancement, % at 2 µM | TRHR cells, fluo-8 calcium fluorescence, EC20 TRH enhancement | 0.66% of 360,000 active | Thyrotropin-releasing hormone receptor (Homo sapiens), P34981; in the data active = enhancement above about 30%; note: 0% is about no effect
#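 TRHR-expressing cells loaded with fluo-8 calcium dye were read kinetically (ex 480/em 530) during compound addition, then stimulated with an EC20 of TRH (10 nM final). Enhancement of the Gq-mediated intracellular calcium response was scored.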
# TRHR agonist = qHTS for Small Molecule Agonists and Allosteric Enhancers of Human TRH Receptor: Primary Screen for Agonists. Thyrotropin-releasing hormone receptor (Homo sapiens), P34981. TRHR cells, calcium flux fluo-8, FDSS agonist mode. activation, % at 2 µM. 0.18% of 360,000 active. AID 493084, 2011; in the data active = activation above about 30%; note: 0% is about no effect
#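 In this calcium-flux screen, cells bearing human TRHR are dye-loaded with fluo-8, baselined for 10 cycles, then exposed to library compounds; positive kinetic calcium responses during the agonist phase mark hits, with TRH as control.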
# Active calls of the source: *; i = inactive; ? = inconclusive; . = not tested or not shown; [ ] = another dose, or the depositor's remark. A selection: hits, their analogues and other compounds. The true share with any hit is near 2.4%. Unless noted, calls come from the whole dose curve; as a rule, active = well fitted curve in the direction sought with a large enough effect; inconclusive = small, poorly fitted or top-dose-only effect, or another doubt; inactive = no such curve, though single readings can be large; an effect the other way counts as inactive or inconclusive.
SMILES,GLP1R ag,GLP1R inv ag,PTHR1 ag,GLP1R cytotox,TRHR enhancer,TRHR agonist
CCCSC1=C(C#N)C(c2ccc(O)c(OC)c2)CC(=O)N1 (stereo not given),-2%,-18%,5%,-46%,-1,0
CCCCC[C@@H](C)N1C[C@@H](COCc2ccccc2)Oc2cc(N3CCC[C@H]3CO)ccc2S1(=O)=O,2%,?,-29%,-9%,.,.
COc1cccc(C(=O)Nc2ccncc2)c1OC,0%,0%,-24%,3%,-6,0
CCN(CC)c1ccc(NC(=O)CN2CCN(CC(=O)Nc3ccc(OC)cc3)CC2)cc1,2%,-10%,-2%,1%,3,-1
CCc1ccc(N2CC(C(=O)OCC(=O)NC3CC3)CC2=O)cc1 (stereo not given),7%,6%,i,1%,.,.
CC(=O)C1=C(O)C(=O)N(c2cc(C(C)(C)C)on2)C1c1ccc(Br)cc1 (stereo not given),3%,8.9µM*,-60%,0%,10,0
Cc1c(Cl)cccc1NC(=S)N=Nc1c(O)n(CN2CCOCC2)c2ccccc12,8%,?,-23%,1.4µM*,-2,0
Cc1ccc(OCC(=O)N2N=C(C(F)(F)F)CC2(O)C(C)(C)C)cc1C (stereo not given),-2%,-57%,-15%[57.5 µM],-28%,-3,1
Cc1cc(CC(C)C)n(-c2nc3ccccc3c(=O)n2OCc2ccccc2)n1,1%,7.1µM*,-25%[57.5 µM],-15%,-1,0
Cc1ccc(C)c(N2CCN(C(=O)c3ccc4c(=O)n5c(nc4c3)CCCCC5)CC2)c1,-4%,1.8µM*,-82%,-11%,4,-1
CCOc1ccc(NC(=S)N2CCC(c3ccc(C)cc3)C2)cc1 (stereo not given),5%,10µM*,-7%,-13%,3,0
CC1CCc2[nH]c3ccc(C(=O)N4CCCC(C(F)(F)F)C4)cc3c2C1 (stereo not given),-14%,10µM*,i,-13%,-4,0
CCN(CC)CCNC(=O)c1ccc(NC(C)=O)cc1,-5%,1%,i,9%,24,1
Cc1cccc(N(C)S(=O)(=O)c2ccc(-c3cc(C)no3)s2)c1,9%,1µM*,-24%,-11%,-11,1
CC(=O)c1ccc(-c2cccc([C@H]3[C@@H]4C=CC[C@@H](C)[C@@H]4C(=O)N3Cc3ccccc3)c2)cc1,5%,10µM*,-1%,-1%,.,.
Cc1cccc(/C=N/NC(=O)c2ccccc2OCc2cccc(Br)c2)n1,18%,11µM*,-22%,?,-8,-2
CC1CCCN(S(=O)(=O)c2ccc(NC(=O)C3CCN(C(=O)C(C)(C)C)CC3)cc2)C1 (stereo not given),-7%,?,-27%,1%,9,2
Fc1cccc(C2NN=C(c3ccccc3)S2)c1 (stereo not given),9%,3%,?,1%,-4,0
O=C(C1=C[C@@H](c2ccc(C(F)(F)F)cc2)C[C@@H](OCc2ccc(CO)cc2)O1)N1CCN(Cc2ccc3c(c2)OCO3)CC1,-2%,-16%,-29%,-2%,3,2
COc1ccc(Cl)cc1NC(=O)Cn1nc(C(F)(F)F)c2c1CCCC2,-9%,13µM*,-8%,5%,4,1
COCCCNCCCOc1ccc(Cl)cc1C(C)(C)C,-3%,5.6µM*,i,?,6,0
S=C(NCc1ccccc1)NCc1ccc(CNC(=S)NCc2ccccc2)cc1,-1%,-30%,-14%,3%,6,1
CCN(CC)S(=O)(=O)c1ccc2c(c1)[nH]c(=S)n2CC,7%,9%,-11%,-1%,38*,-1
O=S(=O)(c1ccc2c(c1)OCCO2)N1CCN(S(=O)(=O)c2c(F)cccc2F)CC1,.,.,.,.,-1,-1
COc1ccc(N=CC2=C(O)CC(C)(C)CC2=O)cc1,7%,2%,-21%,-9%,38*,0
SMILES,GLP1R ag,GLP1R inv ag,PTHR1 ag,GLP1R cytotox,TRHR enhancer,TRHR agonist
O=C(NC1=NCCS1)c1cc(Cl)ccc1Cl,-3%,-1%,i,4%,39*,0
Cc1cc(C)n2nc(C(=O)OCC(=O)c3ccccc3)nc2n1,-10%,-13%,-16%,17%,.,.
NC(=O)C1CCN(c2nc(C3CC3)nc3c2nnn3Cc2ccccc2)CC1,15%,0%,i,9%,30*,-1
Cc1cc(C(=O)COC(=O)C2=COCCO2)c(C)n1-c1ccc2c(c1)OCO2,0%,?,-3%[57.5 µM],-15%,4,-1
Cc1ccc(CSc2nnnn2C)cc1,1%,10%,-3%,7%,0,0
Cc1ccnc(NC(=O)c2cc3ccccc3o2)c1,-22%,5.6µM*,-12%,6%,2,0
Cc1ccnc(OC(C(=O)O)C(OCc2ccccc2)(c2ccccc2)c2ccc(C(F)(F)F)cc2)n1 (stereo not given),-2%,10µM*,-31%,15%,0,0
COC(=O)c1c(NC(=O)CN2C(=O)NC3(CCCCC3C)C2=O)sc2c1CCC2 (stereo not given),2%,-28%,-17%,1%,5,-1
COc1ccc2c(COC(=O)CNS(=O)(=O)c3ccc(C)c(C)c3)cc(=O)oc2c1,15%,6%,-32%,5%,-4,-1
CCCCCCN1C2=NCCN2c2ccccc21,3%,-25%,i,-18%,0,1
Cc1nn(-c2ccc(N3CCCCC3)nn2)c(C)c1CCC(=O)NCc1ccc(Cl)cc1,.,10%,-88%,0%,-2,-1
COc1cc(NC(=O)c2ccccc2)c(OC)cc1NC(=O)CN1CCCCC1,?,5µM*,-1%,-5%,-1,0
CCc1ccccc1OCC(=O)Nc1cccc(S(=O)(=O)N2CCCC2)c1,8%,11µM*,-28%,2%,-6,0
CCCCN(C)CCNC(=S)Nc1ccc2nc(N3CCN(CC)CC3)cc(C)c2c1,11%,1.1µM*,24%,5µM*,1,1
